Results as given in ChEMBL document CHEMBL3988442, “University of Dundee, Small-Polar-MMV Screening Library” (2021).

Columns and labels:
[1] = molecular target: T1, Aspartate--tRNA(Asp/Asn) ligase (Mycobacterium tuberculosis (strain ATCC 25618 / H37Rv)) (UniProt P9WFW3); experiment: Assay for Asp RNA synthetase-1 from Mycobacterium tuberculosis; type: functional; set-up: scale not given: direction of the effect not stated beside the values; details: 30 µM; note: in the data most compounds retested in dose-response had high values
T1 sequence (whole entry): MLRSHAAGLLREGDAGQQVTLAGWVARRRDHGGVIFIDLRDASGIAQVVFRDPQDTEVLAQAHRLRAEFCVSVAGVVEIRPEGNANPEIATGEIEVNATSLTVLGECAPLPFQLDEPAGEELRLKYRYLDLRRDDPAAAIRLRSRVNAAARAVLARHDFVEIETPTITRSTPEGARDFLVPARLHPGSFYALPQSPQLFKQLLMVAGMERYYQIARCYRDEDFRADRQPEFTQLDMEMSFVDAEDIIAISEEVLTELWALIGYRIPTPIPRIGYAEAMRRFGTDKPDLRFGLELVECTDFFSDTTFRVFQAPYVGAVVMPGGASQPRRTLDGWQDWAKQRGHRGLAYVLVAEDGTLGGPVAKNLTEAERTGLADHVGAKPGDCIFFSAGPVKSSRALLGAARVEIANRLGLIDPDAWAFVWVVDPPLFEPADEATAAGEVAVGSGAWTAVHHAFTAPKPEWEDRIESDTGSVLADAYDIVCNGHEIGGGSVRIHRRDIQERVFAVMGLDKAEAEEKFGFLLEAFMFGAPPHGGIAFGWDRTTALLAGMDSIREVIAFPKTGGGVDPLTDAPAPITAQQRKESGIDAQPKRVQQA

[2] = molecular target: Shiga toxin 2 (Escherichia coli O157:H7) (UniProt P09385+P09386); experiment: E. coli 0.157:H7 Shiga Toxin SOP - stx2 screening assay; type: functional; set-up: scale not given: direction of the effect not stated beside the values; details: 30 µM

Structure (SMILES)	Percent Effect [1]	Percent Effect [2]
CN(C)C(=O)N1CCN(C(=O)C(c2ccccc2F)N(C)C)CC1 (centres undefined)	0.752%	-3.65%
Cc1nc(N)sc1C(=O)N1CCCC(c2nccn2CCCN(C)C)C1 (centres undefined)	-0.893%	12.2%
Cc1nn(C)c2c(NCc3cccnc3)nc(C3CC3)nc12	8.74%	-7.86%
O=C(c1ccc(Cl)o1)N1CCCC(c2cc(C(F)(F)F)[nH]n2)C1 (centres undefined)	3.23%	38.7%
Cc1nc(N2CCN(C)CC2)ncc1C(=O)N1CC(C)(C)C(C)(O)C1 (centres undefined)	3.48%	-28.2%
Cc1c(F)cccc1CN1CCn2nc(CNC(=O)N(C)C)cc2C1	0.386%	-49.9%
Cn1ccc(CN2CCC(CCc3ccc(O)cc3)CC2)cc1=O	-1.67%	-46.5%
Cc1ccc2c(ccn2CCC(=O)N2CCC(C(N)=O)CC2)c1	0.842%	-2.06%
O=C(NCc1ccco1)[C@@]12CCO[C@@H]1CCN(CCN1CCCC1)C2	1.05%	-24.8%
O=C(c1cccc2c1OCO2)N1CCCC1c1noc(C2CC2)n1 (centres undefined)	-11.7%	-15.1%
CNC(=O)[C@@H]1C[C@H]2CN(Cc3ccco3)C[C@H]2N1C	1.3%	-1.93%
O=C(NCCNc1ncccn1)C1CCN(c2ncccn2)CC1	-0.874%	5.72%
CC(C)(C)n1ncc2c1NC(=O)CC2c1ccccc1 (centres undefined)	-5%	22%
CN(Cc1nnc2n1CCC2)C(=O)Cc1ccc2c(c1)OCCO2	4.23%	18.1%
Cc1n[nH]c(C)c1NC(=O)CN1CCn2c(nnc2C(C)C)C1	0.173%	13.2%
CNc1cc2c(nn1)CCN(C(=O)c1ccoc1)C2	0.663%	28.5%
O=C(c1ccc[nH]1)N1CCn2cc(Cn3cncn3)nc2C1	1.43%	-6.64%
